Source: PubChem BioAssay (NCI)
Where “and” joins values, the source holds several entries; their conditions need not be identical. Identical values can stand only once. About 83,000 compounds went through this panel and 20% of them were active in at least one assay; those are over-represented in the sample as a whole.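 Single-concentration screen, 48 h exposure, 96-well plates. Endpoint: percent growth. Below 10 = active.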 Calls of active or inactive are those of the source.

Tests used:
Experiment in all cases: NCI-60 one-dose screen, 48 h (100 = growth as untreated, 0 = no growth, -100 = all killed)
[1] = test system: SK-MEL-2 melanoma
[2] = test system: EKVX NSCLC
[3] = test system: SN12C renal
[4] = test system: UO-31 renal
[5] = test system: TK-10 renal
[6] = test system: ACHN renal
[7] = test system: CAKI-1 renal
[8] = test system: A498 renal
[9] = test system: CCRF-CEM leukemia
[10] = test system: MOLT-4 leukemia; details: 10 µM unless noted

Measured: growth

Cc1cc(C(NC(=O)C2CC3(CC(Nc4cccc5c4C(=O)N(C4CCC(=O)NC4=O)C5=O)C3)C2)c2ccc3c(c2)OC(F)(F)O3)c(O)c2ncccc12 (stereo not drawn)
active: [1]; 10 µM unless noted -4.6% | [2]; 10 µM unless noted 6.4% | [4]; 10 µM unless noted -5.11% | [6]; 10 µM unless noted 5.49% | [9]; 10 µM unless noted -7.69% | [10] 4.24%
inactive: [3]; 10 µM unless noted 14.1% | [5]; 10 µM unless noted 36.1% | [7]; 10 µM unless noted 10.6% | [8]; 10 µM unless noted 115%

O=C(CSc1nnc(-c2ccc(-c3nc4ccccc4[nH]3)cc2)o1)Nc1ccc(Cl)cc1
inactive: [1]; 10 µM unless noted 70.6% | [2]; 10 µM unless noted 16.2% | [3]; 10 µM unless noted 19.6% | [4]; 10 µM unless noted 57.8% | [5]; 10 µM unless noted 59.5% | [7]; 10 µM unless noted 17.1% | [8]; 10 µM unless noted 132% | [9]; 10 µM unless noted 32.5%
active: [6]; 10 µM unless noted -86.8% | [10] 6.05%

CC/C(=C(/c1ccc(O)cc1)c1ccc(OCCN(C)C(=O)COCCOCCNC(=O)c2ccc3c(c2)CN([C@@H]2CCC(=O)NC2=O)C3=O)cc1)c1ccccc1
inactive: [1]; 1 µM 101% | [1]; 10 µM 93.5% | [2]; 1 µM 99.1% | [2]; 10 µM 93.4% | [3]; 1 µM 96% | [3]; 10 µM 85% | [4]; 1 µM 87.2% | [4]; 10 µM 87.7% | [5]; 1 µM 99.1% | [5]; 10 µM 91.2% | [6]; 1 µM 104% | [6]; 10 µM 101% | [7]; 1 µM 99.3% | [7]; 10 µM 95.5% | [8]; 1 µM 114% | [8]; 10 µM 110% | [9]; 10 µM 12.9%
active: [9]; 1 µM 9.04%

Cn1cc(-c2cc3nc(-c4cn(C)c5ncc(Br)cc45)cc(N)n3n2)c2cc(F)ccc21
active: [6]; 10 µM unless noted -7.44% | [7]; 10 µM unless noted -3.51% | [9]; 10 µM unless noted 5.26%
inactive: [1]; 10 µM unless noted 88.8% | [2]; 10 µM unless noted 49% | [3]; 10 µM unless noted 26.4% | [4]; 10 µM unless noted 20.3% | [5]; 10 µM unless noted 16% | [8]; 10 µM unless noted 125% | [10] 17.4%

CN(C)c1ccc(/C=C/c2n(Cc3ccc4ccccc4c3)c3ccccc3[n+]2Cc2ccc3ccccc3c2)cc1
active: [1]; 10 µM unless noted -70.8% | [2]; 10 µM unless noted -95.8% | [3]; 10 µM unless noted -80.5% | [4]; 10 µM unless noted -91.9% | [5]; 10 µM unless noted -81.1% | [6]; 10 µM unless noted -97.6% | [7]; 10 µM unless noted -95.9% | [8]; 10 µM unless noted -82.1% | [9]; 10 µM unless noted -48.5% | [10] -38.1%

O=C(CSc1nnc(-c2ccc(-c3nc4ccccc4[nH]3)cc2)o1)Nc1ccc(Br)cc1
inactive: [1]; 10 µM unless noted 41.4% | [2]; 10 µM unless noted 27.1% | [3]; 10 µM unless noted 21.9% | [4]; 10 µM unless noted 63.2% | [5]; 10 µM unless noted 56.7% | [7]; 10 µM unless noted 25.2% | [8]; 10 µM unless noted 109% | [9]; 10 µM unless noted 23%
active: [6]; 10 µM unless noted -60.9% | [10] 4.27%

O=C(NNC(=O)c1ccc(OCc2nc3ccc(Cl)cc3[nH]2)cc1)Nc1ccc(Cl)c(Cl)c1
inactive: [1]; 10 µM unless noted 72.7% | [2]; 10 µM unless noted 91.9% | [3]; 10 µM unless noted 76.7% | [4]; 10 µM unless noted 84.7% | [5]; 10 µM unless noted 110% | [6]; 10 µM unless noted 106% | [7]; 10 µM unless noted 91.8% | [8]; 10 µM unless noted 182% | [9]; 10 µM unless noted 88.5% | [10] 94%

CC[C@]12C=CCN3CC[C@@]4(c5ccc(OC)cc5N(C)[C@H]4[C@@](O)(C(=O)OC)[C@@H]1OC(=O)CCCC[P+](c1ccc(F)cc1)(c1ccc(F)cc1)c1ccc(F)cc1)[C@@H]32
active: [1]; 10 µM unless noted -54%
inactive: [2]; 10 µM unless noted 53% | [3]; 10 µM unless noted 10.6% | [4]; 10 µM unless noted 85.9% | [5]; 10 µM unless noted 70.2% | [6]; 10 µM unless noted 103% | [7]; 10 µM unless noted 73.2% | [8]; 10 µM unless noted 99.2% | [9]; 10 µM unless noted 19.9% | [10] 29.1%

CSc1ccc(OCc2nc3ccccc3n2-c2cccc(NS(C)(=O)=O)c2)cc1
inactive: [1]; 10 µM unless noted 104% and 107% | [2]; 10 µM unless noted 103% and 81.3% | [3]; 10 µM unless noted 118% and 96.6% | [4]; 10 µM unless noted 59.5% and 78.4% | [5]; 10 µM unless noted 118% and 128% | [6]; 10 µM unless noted 90.8% and 94.9% | [7]; 10 µM unless noted 76.7% and 85% | [8]; 10 µM unless noted 137% and 153% | [9]; 10 µM unless noted 96.7% and 98.6% | [10] 96.7% and 97.4%

Cc1ccc(C(=O)Nc2cc(-n3ccnc3)cc(C(F)(F)F)c2)cc1-n1cc(-c2cnc3cccnn23)nn1
inactive: [1]; 10 µM unless noted 61.1% | [2]; 10 µM unless noted 117% | [3]; 10 µM unless noted 105% | [4]; 10 µM unless noted 61.4% | [5]; 10 µM unless noted 135% | [6]; 10 µM unless noted 97.8% | [7]; 10 µM unless noted 113% | [8]; 10 µM unless noted 180% | [9]; 10 µM unless noted 96% | [10] 105%

COC(=O)c1c(C(=O)OC)c2c3ccccc3c3ccccc3n2c1C(=O)C(F)(F)F
inactive: [1]; 10 µM unless noted 94.4% | [2]; 10 µM unless noted 98.2% | [3]; 10 µM unless noted 92.7% | [4]; 10 µM unless noted 65.9% | [5]; 10 µM unless noted 113% | [6]; 10 µM unless noted 93.7% | [7]; 10 µM unless noted 64.8% | [8]; 10 µM unless noted 138% | [9]; 10 µM unless noted 98.2% | [10] 117%

Cc1nc2sccn2c1-c1nnc(SCc2ccccc2)o1
inactive: [1]; 10 µM unless noted 87% | [2]; 10 µM unless noted 87.5% | [3]; 10 µM unless noted 86.6% | [4]; 10 µM unless noted 74.2% | [5]; 10 µM unless noted 110% | [6]; 10 µM unless noted 92.6% | [7]; 10 µM unless noted 85.2% | [8]; 10 µM unless noted 87.8% | [9]; 10 µM unless noted 91.3% | [10] 88.1%
